Laboratory results published in PubChem BioAssay (NCATS).
Results filed as inconclusive are left out. Calls of active or inactive are those of the source. Calls come from the whole dose curve; as a rule, active = well fitted inhibition curve with a large enough effect; inconclusive = small, poorly fitted or top-dose-only effect; inactive = flat fitted curve, though single readings scatter.

Columns and labels:
[1] = tested on: JCK; test: qHTS profiling for inhibitors of Plasmodium falciparum proliferation (AID 504749); note: potency is the fitted concentration of half-maximal effect; details: P. falciparum in erythrocytes, SYBR Green DNA, 72 h; series mostly up to 28.7 µM
Summary of the method: (§1)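 Each compound contacts P. falciparum-infected red blood cells for 72 h at 37 C; lysis buffer (Tris, EDTA, saponin, Triton X, SYBR Green I) is added and fluorescence measured next morning; values normalized to controls.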

[2] = tested on: N140; test: as above; details: P. falciparum in erythrocytes, SYBR Green DNA, 72 h; series mostly up to 28.7 µM
Summary of the method: as §1

[3] = tested on: P93_24; test: as above; details: P. falciparum in erythrocytes, SYBR Green DNA, 72 h; series mostly up to 28.7 µM
Summary of the method: as §1

[4] = tested on: P94_40; test: as above; details: P. falciparum in erythrocytes, SYBR Green DNA, 72 h; series mostly up to 28.7 µM
Summary of the method: as §1

[5] = tested on: PAD; test: as above; details: P. falciparum in erythrocytes, SYBR Green DNA, 72 h; series mostly up to 28.7 µM
Summary of the method: as §1

[6] = tested on: PC15; test: as above; details: P. falciparum in erythrocytes, SYBR Green DNA, 72 h; series mostly up to 28.7 µM
Summary of the method: as §1

[7] = tested on: PC26; test: as above; details: P. falciparum in erythrocytes, SYBR Green DNA, 72 h; series mostly up to 28.7 µM
Summary of the method: as §1

[8] = tested on: PC49; test: as above; details: P. falciparum in erythrocytes, SYBR Green DNA, 72 h; series mostly up to 28.7 µM
Summary of the method: as §1

[9] = tested on: SC27B; test: as above; details: P. falciparum in erythrocytes, SYBR Green DNA, 72 h; series mostly up to 28.7 µM
Summary of the method: as §1

[10] = tested on: TAB109; test: as above; details: P. falciparum in erythrocytes, SYBR Green DNA, 72 h; series mostly up to 28.7 µM
Summary of the method: as §1

[11] = tested on: TAB113; test: as above; details: P. falciparum in erythrocytes, SYBR Green DNA, 72 h; series mostly up to 28.7 µM
Summary of the method: as §1

[12] = tested on: TAB165; test: as above; details: P. falciparum in erythrocytes, SYBR Green DNA, 72 h; series mostly up to 28.7 µM
Summary of the method: as §1

[13] = tested on: W2; test: as above; details: P. falciparum in erythrocytes, SYBR Green DNA, 72 h; series mostly up to 28.7 µM
Summary of the method: as §1

[14] = tested on: CRL-7250; test: Cytotoxic Profiling of Annotated Libraries Using Quantitative High-Throughput Screening (AID 1296008); details: Five cell lines viability, CellTiter-Glo ATP luminescence, 48-72 h; stronger effect = lower value; for max response: % is set by controls: 0 for no effect and ±100 for the full control effect
Summary of the method: (§2)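 Cells exposed to compounds for 48 or 72 hr at 37 degrees Celsius. Viability read as ATP-coupled luminescence with CellTiter-Glo after 10 min at room temperature.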

[15] = tested on: HEK293; test: as above; details: Five cell lines viability, CellTiter-Glo ATP luminescence, 48-72 h; stronger effect = lower value
Summary of the method: as §2

[16] = tested on: HaCat; test: as above; details: Five cell lines viability, CellTiter-Glo ATP luminescence, 48-72 h; stronger effect = lower value
Summary of the method: as §2

[17] = tested on: KB-3-1; test: as above; details: Five cell lines viability, CellTiter-Glo ATP luminescence, 48-72 h, stronger effect = lower value
Summary of the method: as §2

[18] = tested on: NIH3T3; test: as above; details: Five cell lines viability, CellTiter-Glo ATP luminescence, 48-72 h; stronger effect = lower value
Summary of the method: as §2

[19] = tested on: HACAT; test: qHTS assay to identify novel small-molecules to repurpose for Merkel cell carcinoma treatment (AID 1296009); details: MCC and control cell lines, CellTiter-Glo viability, 72 h; at 44.8 µM (top of the series) unless noted
Summary of the method: (§3)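 Dose-response viability screen; 72 hr exposure at 37 degree celsius; CellTiter-Glo added, 10 min room temperature, luminescence read; RLUs scaled between no-cell and DMSO wells.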

[20] = tested on: HEK293T; test: as above; details: MCC and control cell lines, CellTiter-Glo viability, 72 h; at 44.8 µM (top of the series) unless noted
Summary of the method: as §3
Note: nearly all actives have a fitted effect of over 60% in size.

NCC1CCC(C(=O)Oc2ccc(CCC(=O)O)cc2)CC1 (stereo not drawn)
inactive: Potency [1] | Potency [2] | Potency [3] | Potency [4] | Potency [5] | Potency [6] | Potency [7] | Potency [8] | Potency [9] | Potency [10] | Potency [11] | Potency [12] | Potency [13] | max response [14] -11.6% | max response [15] -1.47% | outcome [16] | max response [17] -7.85% | max response [18] -0.473% | outcome [19]

C[C@@H]1CCC[C@H](C)N1
inactive: Potency [1] | Potency [2] | Potency [3] | Potency [4] | Potency [5] | Potency [6] | Potency [7] | Potency [8] | Potency [9] | Potency [10] | Potency [12] | Potency [13] | max response [14] 0.393% | max response [15] -9.02% | outcome [16] | max response [17] -5.17% | max response [18] 4.6% | outcome [19]

Cc1cc(OI)c(C(C)C)cc1-c1cc(C(C)C)c(OI)cc1C
active: Potency [2] 12.6 µM | Potency [4] 11.2 µM | Potency [6] 11.2 µM | Potency [11] 10 µM | Potency [13] 6.01 µM
inactive: Potency [1] | outcome [14] | max response [15] 2.3% | outcome [16] | max response [17] 12.2% | max response [18] -2.54% | outcome [19]

O[C@@H]1CO[C@H]2[C@@H]1OC[C@@H]2O
inactive: Potency [1] | Potency [2] | Potency [3] | Potency [4] | Potency [5] | Potency [6] | Potency [7] | Potency [8] | Potency [9] | Potency [10] | Potency [11] | Potency [12] | Potency [13] | outcome [14] | max response [15] -0.534% | outcome [16] | max response [17] 6.79% | max response [18] 4.37% | outcome [19]

O=C(O)Cn1c(C(=O)Nc2nc(-c3ccccc3Cl)cs2)cc2ccccc21
inactive: Potency [1] | Potency [2] | Potency [3] | Potency [4] | Potency [5] | Potency [6] | Potency [7] | Potency [8] | Potency [9] | Potency [10] | Potency [11] | Potency [12] | Potency [13] | outcome [14] | max response [15] -5.16% | outcome [16] | max response [17] -7.98% | outcome [18] | outcome [19]

NC(N)=NCCN1CCCCCCC1
inactive: Potency [1] | Potency [2] | Potency [3] | Potency [4] | Potency [5] | Potency [6] | Potency [7] | Potency [8] | Potency [9] | Potency [10] | Potency [11] | Potency [12] | Potency [13] | max response [14] -19.7% | max response [15] 0.733% | outcome [16] | max response [17] 18.1% | max response [18] 4.36% | outcome [19] inactive [at 0.588 µM]

CCOc1cc(NC(C)=O)ccc1C(=O)OC
inactive: Potency [1] | Potency [2] | Potency [3] | Potency [4] | Potency [5] | Potency [6] | Potency [7] | Potency [8] | Potency [9] | Potency [10] | Potency [11] | Potency [12] | Potency [13] | max response [14] 3.11% | max response [15] 0.16% | outcome [16] | max response [17] 19.6% | max response [18] 0.0399% | outcome [19]

Cc1cccc(C(=O)O)c1O
inactive: Potency [1] | Potency [2] | Potency [3] | Potency [4] | Potency [5] | Potency [6] | Potency [7] | Potency [8] | Potency [9] | Potency [10] | Potency [11] | Potency [12] | Potency [13] | max response [14] -0.667% | max response [15] -2.23% | outcome [16] | max response [17] 2.2% | outcome [18] | outcome [19]

CC(=O)NS(=O)(=O)c1ccc(N)cc1
inactive: Potency [1] | Potency [2] | Potency [4] | Potency [5] | Potency [6] | Potency [7] | Potency [8] | Potency [9] | Potency [10] | Potency [11] | Potency [12] | Potency [13] | max response [14] -3.19% | max response [15] -5.52% | outcome [16] | max response [17] 3.12% | max response [18] -1.48% | outcome [19]

CC(=O)Oc1cccc(C)c1
inactive: Potency [1] | Potency [2] | Potency [3] | Potency [4] | Potency [5] | Potency [6] | Potency [7] | Potency [8] | Potency [9] | Potency [10] | Potency [11] | Potency [12] | Potency [13] | max response [14] 2.1% | max response [15] -2.07% | outcome [16] | max response [17] -6.53% | max response [18] -2.31% | outcome [19]

O=C1c2ccccc2C(=O)C1c1ccc(Br)cc1
inactive: Potency [1] | Potency [2] | Potency [6] | Potency [8] | Potency [9] | max response [14] -1.25% | max response [15] -0.633% | outcome [16] | max response [17] -16.6% | max response [18] -1.29% | outcome [19]
active: Potency [4] 10 µM | Potency [11] 8.91 µM | Potency [13] 4.78 µM

COc1nccnc1NS(=O)(=O)c1ccc(N)cc1
inactive: Potency [1] | Potency [2] | Potency [3] | Potency [4] | Potency [5] | Potency [6] | Potency [7] | Potency [8] | Potency [9] | Potency [10] | Potency [11] | Potency [12] | Potency [13] | max response [14] 3.15% | max response [15] 4.9% | outcome [16] | max response [17] -12% | outcome [18] | outcome [19]

CCN(CC)S(=O)(=O)c1ccc(C(=O)O)cc1
inactive: Potency [1] | Potency [2] | Potency [3] | Potency [4] | Potency [5] | Potency [6] | Potency [7] | Potency [8] | Potency [9] | Potency [10] | Potency [11] | Potency [12] | Potency [13] | max response [14] -2.94% | outcome [15] | max response [16] 1.67% | max response [17] 7.96% | max response [18] -6.52% | outcome [20]
